According to PubChem BioAssay AID1159580 (chemical genetic matrix, 2015):
“And” between values parts separate entries of the source, which are not always exact repeats. Identical values can stand only once. Among all 5,500 compounds or so, about 2,000 (36%) were called active. Inconclusive results (about 18%) are left out. Cut-off read from the data, not from the text of the source: active = normalized growth mostly below about 0.91 (no sharp cut-off); inconclusive = no clear call, values can overlap the other calls; inactive = mostly above about 0.92. This is one part of the list.

Experiment: chemical genetic growth profiling, strain panel (AID 1159580);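 note: tested at 20 µM; growth read once vehicle control cultures reached saturation at 30 °C; 1 = growth at the plate median or of vehicle wells; lower values mean less growth of the strain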
Conditions: S. cerevisiae deletion strains, growth OD

Measured: normalized growth

CC(C)[C@@H]1CC[C@@H](C)C[C@H]1OC(=O)c1ccccc1
inactive: locus YAL013W, strain DEP1, active compounds read low 1.01 | locus YAL021C, strain ccr4, active compounds read low 1.01 | locus YAL026C, strain drs2, active compounds read low 1.01 | locus YAL030W, strain snc1, active compounds read low 1.01 | locus YBL061C, strain skt5, active compounds read low 1.01 | locus YBR009C, strain hhf1, active compounds read low 0.999 | locus YBR021W, strain FUR4, active compounds read low 0.997 | locus YBR023C, strain chs3, active compounds read low 1.01 | locus YBR171W, strain sec66, active compounds read low 1 | locus YBR229C, strain ROT2, active compounds read low 1.01 | locus YBR231C, strain swc5, active compounds read low 1.02 | locus YBR279W, strain paf1, active compounds read low 1.01 | locus YCL011C, strain gbp2, active compounds read low 1 | locus YCL016C, strain dcc1, active compounds read low 1.01 | locus YCL029C, strain bik1, active compounds read low 0.99 | locus YCL061C, strain MRC1, active compounds read low 1 | locus YCL069W, strain vba3, active compounds read low 1 | locus YCR088W, strain abp1, active compounds read low 1 | locus YDL005C, strain med2, active compounds read low 0.991 | locus YDL035C, strain GPR1, active compounds read low 0.988 | locus YDL040C, strain nat1, active compounds read low 0.993 | locus YDL074C, strain BRE1, active compounds read low 0.995 | locus YDL101C, strain DUN1, active compounds read low 0.999 | locus YDL134C, strain PPH21, active compounds read low 0.962 | locus YDL185W, strain tfp1, active compounds read low 0.997 | locus YDL192W, strain arf1, active compounds read low 0.929 | locus YDR001C, strain nth1, active compounds read low 0.994 | locus YDR069C, strain doa4, active compounds read low 0.999 | locus YDR101C, strain arx1, active compounds read low 0.978 | locus YDR137W, strain rgp1, active compounds read low 0.942 | locus YDR150W, strain NUM1, active compounds read low 1.04 | locus YDR159W, strain sac3, active compounds read low 1.02 | locus YDR162C, strain NBP2, active compounds read low 0.91 | locus YDR195W, strain ref2 0.975 | locus YDR297W, strain sur2, active compounds read low 1.01 | locus YDR318W, strain mcm21, active compounds read low 0.992 | locus YDR334W, strain swr1, active compounds read low 1 | locus YDR335W, strain msn5, active compounds read low 1.01 | locus YDR388W, active compounds read low 0.999 | locus YDR392W, strain spt3, active compounds read low 0.997 | locus YDR502C, strain sam2, active compounds read low 0.995 | locus YEL003W, strain gim4, active compounds read low 1.02 | locus YEL037C, strain rad23, active compounds read low 1.01 | locus YEL061C, strain CIN8 (second series), active compounds read low 1.01 | locus YEL061C, strain CIN8, active compounds read low 1.03 | locus YER015W, strain faa2, active compounds read low 1.01 | locus YER016W, strain bim1, active compounds read low 0.999 | locus YER110C, active compounds read low 1 | locus YER111C, strain swi4, active compounds read low 1.01 | locus YER155C, strain BEM2 (second series), active compounds read low 1.02 | locus YER155C, strain BEM2, active compounds read low 1.01 | locus YER167W, strain BCK2, active compounds read low 1.01 | locus YFR010W, strain ubp6, active compounds read low 1.01 | locus YGL078C, strain dbp3, active compounds read low 0.971 | locus YGL086W, strain mad1, active compounds read low 0.999 | locus YGL167C, strain pmr1, active compounds read low 1 | locus YGL173C, strain kem1, active compounds read low 1.02 | locus YGL227W, strain vid30, active compounds read low 1 | locus YGL240W, strain doc1, active compounds read low 1.03 | locus YGL248W, strain PDE1, active compounds read low 0.94 | locus YGL253W, strain hxk2, active compounds read low 1.01 | locus YGR135W, strain pre9, active compounds read low 0.974 | locus YGR252W, strain gcn5, active compounds read low 0.959 | locus YHR013C, strain ard1, active compounds read low 1.06 | locus YHR027C, strain rpn1, active compounds read low 1 | locus YHR030C, strain SLT2, active compounds read low 1.02 and 1.01 | locus YHR079C, strain IRE1 (second series), active compounds read low 0.997 | locus YHR079C, strain IRE1, active compounds read low 1.01 | locus YHR094C, strain hxt1, active compounds read low 1 | locus YHR129C, strain ARP1, active compounds read low 1.01 | locus YHR142W, strain chs7, active compounds read low 0.976 | locus YHR200W, strain rpn10, active compounds read low 1.02 | locus YIL066C, strain RNR3, active compounds read low 1.01 | locus YIL073C, strain SPO22, active compounds read low 0.881 | locus YIL125W, strain kgd1, active compounds read low 0.99 | locus YIR030C, strain dcg1, active compounds read low 0.996 | locus YJL092W, strain hpr5, active compounds read low 1 | locus YJL095W, strain BCK1 (second series), active compounds read low 1.01 | locus YJL095W, strain BCK1, active compounds read low 0.992 and 1.02 | locus YJL115W, strain asf1, active compounds read low 1 | locus YJL129C, strain trk1, active compounds read low 0.994 | locus YJL134W, strain LCB3, active compounds read low 1.02 | locus YJL154C, strain vps35, active compounds read low 0.993 | locus YJL164C, strain tpk1, active compounds read low 0.997 | locus YJL166W, strain qcr8, active compounds read low 0.984 | locus YJL168C, strain set2, active compounds read low 0.986 | locus YJL187C, strain SWE1 (second series), active compounds read low 1 | locus YJL187C, strain SWE1, active compounds read low 1.01 | locus YJR043C, strain POL32, active compounds read low 1.03 | locus YJR066W, strain TOR1, active compounds read low 0.951 | locus YKL009W, strain mrt4, active compounds read low 0.985 | locus YKL068W, active compounds read low 1.01 | locus YKL085W, strain MDH1 (second series), active compounds read low 1.01 | locus YKL085W, strain MDH1, active compounds read low 1.01 | locus YKL160W, strain elf1, active compounds read low 0.998 | locus YKR001C, strain vps1, active compounds read low 0.91 | locus YKR026C, strain gcn3, active compounds read low 0.977 | locus YKR091W, strain srl3, active compounds read low 0.995 | locus YLL001W, strain dnm1, active compounds read low 0.993 | locus YLL026W, active compounds read low 1 | locus YLL041C, strain sdh2, active compounds read low 0.996 | locus YLR027C, strain aat2, active compounds read low 1 | locus YLR039C, strain RIC1, active compounds read low 0.922 | locus YLR058C, strain SHM2, active compounds read low 1.01 | locus YLR102C, strain apc9, active compounds read low 1 | locus YLR113W, strain HOG1, active compounds read low 1.02 | locus YLR221C, strain rsa3, active compounds read low 0.997 | locus YLR258W, strain gsy2, active compounds read low 1 | locus YLR262C, strain YPT6 (second series), active compounds read low 0.973 | locus YLR262C, strain YPT6, active compounds read low 0.981 | locus YLR268W, strain sec22, active compounds read low 0.997 | locus YLR320W, strain mms22, active compounds read low 1.01 | locus YLR330W, strain CHS5, active compounds read low 1.02 | locus YLR342W, strain FKS1 (second series), active compounds read low 1.06 | locus YLR342W, strain FKS1, active compounds read low 1.01 | locus YLR357W, strain rsc2, active compounds read low 1.01 | locus YLR370C, strain arc18, active compounds read low 1.01 | locus YLR371W, strain rom2, active compounds read low 1 | locus YLR384C, strain iki3, active compounds read low 1.03 | locus YLR418C, strain cdc73, active compounds read low 1 | locus YML016C, strain PPZ1, active compounds read low 1.01 | locus YML032C, strain rad52, active compounds read low 1.01 | locus YML120C, strain ndi1, active compounds read low 1.02 | locus YML124C, strain tub3, active compounds read low 0.999 | locus YMR058W, strain fet3, active compounds read low 1.02 | locus YMR078C, strain ctf18, active compounds read low 1 | locus YMR125W, strain sto1, active compounds read low 0.992 | locus YMR129W, active compounds read low 0.999 | locus YMR205C, strain PFK2, active compounds read low 1.04 | locus YMR223W, strain ubp8, active compounds read low 0.995 | locus YMR231W, strain pep5, active compounds read low 1 | locus YMR307W, strain GAS1, active compounds read low 0.948 | locus YNL067W, strain RPL9B, active compounds read low 1 | locus YNL071W, strain lat1, active compounds read low 1 | locus YNL153C, strain GIM3, active compounds read low 1.02 | locus YNL183C, strain NPR1, active compounds read low 0.946 | locus YNL209W, strain ssb2, active compounds read low 1 | locus YNL233W, strain BNI4, active compounds read low 1 | locus YNL248C, strain rpa49, active compounds read low 0.986 | locus YNL250W, strain rad50, active compounds read low 1.02 | locus YNL271C, strain bni1, active compounds read low 0.993 | locus YNL298W, strain CLA4, active compounds read low 0.992 | locus YNL307C, strain MCK1, active compounds read low 1.01 | locus YNL322C, strain KRE1 (second series), active compounds read low 1.01 | locus YNL322C, strain KRE1, active compounds read low 1.01 | locus YNR049C, strain mso1, active compounds read low 1 | locus YNR052C, strain pop2, active compounds read low 0.989 | locus YOL012C, strain htz1 1.15 | locus YOL147C, strain pex11, active compounds read low 1 | locus YOR001W, strain rrp6, active compounds read low 0.999 | locus YOR061W, strain CKA2, active compounds read low 1.01 | locus YOR069W, strain VPS5, active compounds read low 1.01 | locus YOR070C, strain gyp1, active compounds read low 1.01 | locus YOR080W, strain dia2, active compounds read low 1.01 | locus YOR083W, strain WHI5, active compounds read low 1 | locus YOR106W, strain vam3, active compounds read low 0.949 | locus YOR136W, strain idh2, active compounds read low 0.996 | locus YOR144C, strain elg1, active compounds read low 1 | locus YOR184W, strain ser1, active compounds read low 0.921 | locus YOR231W, strain MKK1, active compounds read low 1.02 | locus YOR265W, strain rbl2, active compounds read low 0.997 | locus YOR270C, strain vph1, active compounds read low 1.01 | locus YOR290C, strain snf2, active compounds read low 0.979 | locus YOR316C, strain cot1, active compounds read low 1 | locus YPL051W, strain arl3, active compounds read low 1 | locus YPL078C, strain atp4, active compounds read low 0.999 | locus YPL106C, strain sse1, active compounds read low 1.02 | locus YPL240C, strain hsp82, active compounds read low 1 | locus YPL241C, strain CIN2, active compounds read low 1.02 | locus YPL256C, strain CLN2, active compounds read low 1.02 | locus YPR119W, strain clb2, active compounds read low 0.993 | locus YPR141C, strain kar3, active compounds read low 1.01 | locus YPR163C, strain tif3, active compounds read low 1 | locus YPR167C, strain met16, active compounds read low 0.993 | strain wtn01, active compounds read low 1
